D1 antagonist: blocks dopamine activation of the human D1 receptor | P21728 | actives 3.2% (n = 360,000) | AID 504652 | activity change, negative = inhibition, % at 10 µM | HEK293 TREx D1 cells, calcium flux, dopamine EC80; hits give low values; in the data active = activity change below about -30%; also: % is scaled to controls: 0 for no effect and ±100 for the full control effect
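Antagonism measured as reduced calcium response to an EC80 dopamine addition following 180 s compound pre-read; cells were inducible HEK293 Trex D1 plated overnight at 30 C, read kinetically at 1 cycle/sec.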
D1 agonist: agonists of human D1 dopamine receptor. P21728. HEK293 T-REx D1 cells, calcium flux, agonist mode. activation, % at 2 µM. actives 1% (n = 360,000). AID 504660; also: 0% is about no effect
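Inducible HEK293 T-REx D1 cells, force-coupled to calcium signalling, were plated at 4000 cells/well with tetracycline and held overnight at 30 C. After no-wash calcium dye loading, compound-evoked calcium rise over 180 s flagged agonists.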
TRHR agonist: activates the human TRH receptor. P34981. TRHR cells, calcium flux fluo-8, FDSS agonist mode. activation, % at 2 µM. actives 0.18% (n = 360,000); also: 0% is about no effect
Target sequence (P34981 whole entry, looked up): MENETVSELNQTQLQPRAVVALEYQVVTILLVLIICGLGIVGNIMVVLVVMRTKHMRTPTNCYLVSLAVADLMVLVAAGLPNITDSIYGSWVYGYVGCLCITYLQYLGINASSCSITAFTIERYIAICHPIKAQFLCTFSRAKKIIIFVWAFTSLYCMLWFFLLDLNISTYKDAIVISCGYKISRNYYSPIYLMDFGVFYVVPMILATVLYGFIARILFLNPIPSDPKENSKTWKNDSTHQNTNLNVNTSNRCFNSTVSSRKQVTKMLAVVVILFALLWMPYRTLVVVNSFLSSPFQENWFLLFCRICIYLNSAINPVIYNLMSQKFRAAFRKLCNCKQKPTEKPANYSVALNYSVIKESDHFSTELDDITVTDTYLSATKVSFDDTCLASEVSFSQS
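TRHR-expressing cells, plated overnight in medium with 10% serum, were loaded with fluo-8 calcium dye at room temperature. After a 10 s baseline, library compound was pin-added and calcium release was recorded kinetically (ex 480/em 530) as agonist response.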
D1 potentiator: enhances dopamine response at the human D1 receptor; P21728; HEK293 TREx D1 cells, calcium flux, dopamine EC20 potentiation; potentiation, % at 10 µM; actives 0.036% (n = 360,000); AID 504651; in the data active = potentiation above about 30%; also: 0% is about no effect
TRHR PAM: allosteric enhancers of human TRH receptor; TRHR cells, fluo-8 calcium fluorescence, EC20 TRH enhancement; enhancement, % at 2 µM; actives 0.66% (n = 360,000); in the data active = enhancement above about 30%; also: 0% is about no effect
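TRHR-expressing cells loaded with fluo-8 calcium dye were read kinetically (ex 480/em 530) during compound addition, then stimulated with an EC20 of TRH (10 nM final). Enhancement of the Gq-mediated intracellular calcium response was scored.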
Active calls of the source: *; / = no result shown. In the library only some 4.7% were active in any assay of this set; here they are far more common. Rule as the data show it, unless noted: active = activation above about 30%; inactive = the rest.

SMILES | D1 antagonist | D1 agonist | TRHR agonist | D1 potentiator | TRHR PAM
Cc1cccc(NC(=S)NCCc2ccc3c(c2)OCCO3)c1C | -45.9* | 3.6 | -1.2 | -6.4 | 1.1
Cc1cc(C)c(CN2C(=O)c3ccccc3S(=O)(=O)c3ccc(C(=O)OCC4CCCO4)cc32)c(C)c1 (stereo not drawn) | -3.6 | 1.2 | -0.1 | -3.1 | -5.3
CCOC(=O)c1ccc(NC(=S)NCCc2ccccc2)cc1 | -38.3* | 27.6 | 0.9 | -6.6 | -0.3
CC(=O)Nc1ccc(SCc2c(C)noc2C)cc1 | -14.6 | 3.0 | 0.4 | -5.3 | 3.3
Cc1cc(N2CCCC2)ccc1/C=C1/C(=O)N(C)C(=S)N1C | 4.1 | 35.8* | 10.8 | -4.1 | -6.9
O=C(CCCOc1ccccc1)NN1C(=O)NC2(CCCCC2)C1=O | -43.2* | -0.1 | -0.4 | -6.2 | 5.1
c1ccc(Nc2nc(N3CCOCC3)nc(N3CCOCC3)n2)cc1 | -8.1 | 1.1 | 0.3 | 2.2 | 39.4*
NC(=O)c1ccc(NC(=O)COC(=O)CCCc2c[nH]c3ccccc23)cc1 | -30.2* | 2.1 | 0.5 | -1.1 | -3.0
O=C(Nc1cccc(F)c1)c1ccccc1 | -1.7 | 0.8 | 1.3 | -8.1 | 4.0
C=CCOC(=O)Nc1snnc1C | 9.9 | 1.1 | 0.2 | 3.4 | -5.6
CCc1oc(C(=O)OC)cc1CSC(=N)N | -22.9 | 5.2 | -0.8 | -7.2 | -3.1
CCOc1ccc(N(CC)C(=O)CSc2n[nH]c(-c3ccccc3)n2)cc1 | 0.6 | 1.0 | 0.1 | -0.5 | 1.2
Cc1ccccc1-c1nc(CS(=O)(=O)CC(=O)N2CCCCC2)c(C)o1 | -1.5 | 8.2 | -0.4 | -3.8 | 33.2*
COC(=O)c1ccc(C2c3c(-c4ccccc4O)n[nH]c3C(=O)N2Cc2cccnc2)cc1 (stereo not drawn) | 0.9 | 2.2 | -1.0 | 0.2 | 1.5
NS(=O)(=O)c1ccc(NC(=S)NCc2ccc(F)cc2)cc1 | 4.6 | 1.2 | 0.5 | -0.6 | -8.0
CC(C)CNc1nc(Oc2ccc(OCC(N)=O)nn2)nc(N2CCOCC2)n1 | 10.5 | -0.4 | 0.8 | -0.7 | 18.4
CCNC(=S)N(CCc1c(C)[nH]c2ccc(Cl)cc12)Cc1cccnc1 | -43.1* | 6.2 | -1.1 | -6.2 | 18.2
O=C(Nc1ccccc1NC(=O)c1ccc(F)cc1)c1ccc(F)cc1 | -35.5* | 2.5 | 0.1 | -2.1 | -7.5
CCOc1ccc(S(=O)(=O)N(CC(=O)Nc2ccc3c(c2)OCO3)c2ccc(C)cc2)cc1 | -16.0 | 8.7 | 0.4 | -2.5 | 4.2
O=P(O)(CCc1ccccn1)CN1CCOCC1 | -6.1 | 2.3 | 0.4 | -1.9 | 3.0
COCCNc1nc2c(c(=O)n(C)c(=O)n2C)n1Cc1c(F)cccc1Cl | 6.3 | 3.7 | -0.6 | -0.5 | -3.3
COC(=O)c1ccc(OCC2c3cc(OC)c(OC)cc3CCN2C(=O)C(C)C)cc1 (stereo not drawn) | 3.9 | -1.2 | 0.1 | 0.2 | 8.2
CN(C)CCCN(C(=O)c1ccc2c(c1)CCCC2)c1nc2ccc(F)cc2s1 | 6.4 | 9.6 | 0.5 | -4.2 | -4.3
Cc1cc(Nc2ccccc2)c2c([N+](=O)[O-])cc(C)c(C)c2n1 | -1.8 | 3.3 | -1.1 | -5.5 | 39.1*
CN(C)S(=O)(=O)N(CC(=O)NCc1ccccc1)c1ccccc1 | -19.1 | 0.8 | -0.5 | 0.9 | -6.1
SMILES | D1 antagonist | D1 agonist | TRHR agonist | D1 potentiator | TRHR PAM
O=C(Cn1ncc2c(Cl)cccc21)NCc1cccc(Br)c1 | -30.2* | 9.4 | -0.9 | -4.8 | -3.8
Oc1ccc2c(c1)C1CCCC1(N1CCOCC1)O2 (stereo not drawn) | 0.2 | 2.4 | 1.3 | -3.5 | -3.4
CC(=O)N1c2ccc(S(=O)(=O)NCC3CCC(C(=O)Nc4cccc(F)c4)CC3)cc2CC1C (stereo not drawn) | -3.6 | 6.7 | 1.2 | -4.8 | 1.8
COc1ccc(C2=C(C)C(N3CCC(C(=O)Nc4cc(C)ccc4C)CC3)=NS2(=O)=O)cc1 | -10.6 | 6.2 | 0.6 | -6.6 | -2.4
COc1ccc(OC)c(Nc2ncnc3c2cnn3-c2cccc(C)c2)c1 | -39.6* | -2.4 | -0.2 | -9.2 | 1.2
O=C(c1ccccc1)c1cn(Cc2ccc(F)cc2)c2ccccc2c1=O | -0.8 | -0.3 | -0.3 | 5.4 | -4.7
C/C(=N/NC(=O)c1ccc2c(c1)OCCO2)c1ccc([N+](=O)[O-])cc1 | -52.0* | 1.2 | -0.8 | -7.8 | -3.5
CCCSc1ncc(Cl)c(C(=O)Nc2ccc(S(=O)(=O)N(C)c3ccccc3)cc2)n1 | 7.0 | 15.7 | 1.4 | 1.2 | -0.5
CCCc1c(NC(=O)Nc2ccc(F)cc2)cnn1-c1ccccc1 | -46.0* | 14.1 | 0.1 | -3.6 | 3.0
Cc1ccc(CNC(=O)C(=O)NCC2OCCN2S(=O)(=O)c2ccc(Br)cc2)cc1 (stereo not drawn) | -6.3 | 10.2 | 1.3 | -4.5 | 31.3*
O=C(Nc1ccccc1)c1cc(S(=O)(=O)Nc2cccnc2)ccc1Cl | 0.6 | 5.5 | 0.2 | 7.8 | 4.6
CSc1oc(-c2ccccc2)nc1S(=O)(=O)c1ccc(C)cc1 | -35.2* | 4.1 | 0.5 | -7.3 | -2.2
COc1ccc(Cl)cc1NC(=O)N1CCC(CN2CCc3ccccc3C2)CC1 | 0.5 | -0.8 | -0.7 | -1.4 | 15.1
Cc1ccc(CCNC(=O)CN2C(=O)COc3ccc(S(=O)(=O)N4CCCCCC4)cc32)cc1 | -1.8 | 1.2 | 0.1 | -3.9 | 1.4
COc1cc(NC(=O)c2c(C)nn(-c3ccc(F)cc3)c2-n2cccc2)cc(OC)c1 | 0.2 | 5.5 | 41.6* | -1.1 | 8.7
O=C(c1ccccc1)c1cnc[nH]1 | -2.0 | 1.2 | 0.0 | -1.3 | 30.4*
Nc1ccccc1OCCOc1ccccc1N | -3.5 | 1.6 | -0.8 | 3.8 | 6.1
OC(CNCCc1ccc(C(F)(F)F)cc1)COC(c1ccccc1)c1ccccc1 (stereo not drawn) | 12.4 | 100.6* | -0.2 | 52.0* | -3.6
O=C(COc1ccccc1)Nc1ccc([N+](=O)[O-])cc1 | -81.6* | 14.1 | 0.5 | -8.5 | 2.9
Oc1ccc2nnc3c(Br)cnn3c2c1 | 1.3 | 171.0* | 52.3* | -2.3 | -6.2
COc1ccc(OC)c(Nc2ncnc3c2cnn3-c2cccc(Cl)c2)c1 | 11.0 | -1.9 | 0.1 | -0.5 | 17.4
COc1cc(/C=C/c2nc(C#N)c(NC3CCCCC3)o2)cc(OC)c1OC | -2.5 | 1.3 | -2.7 | 0.1 | -0.4
CC(C)CNC(=O)c1ccccc1NC(=O)c1ccc(CSc2ccccc2)cc1 | 1.0 | 32.2* | 2.9 | -9.3 | 9.0
Cc1ccc(-c2nc(N)sc2CC(=O)OCC(=O)NCC2CCCO2)cc1 (stereo not drawn) | -41.9* | 0.4 | 0.6 | -6.8 | 1.2
CCN1CCN(CCOc2ccccc2OCc2ccccc2)CC1 | -32.0* | 4.1 | 0.1 | -1.1 | 5.7
CNc1nc(-c2ccc3c(c2)CCN3C(=O)c2ccc(F)cc2)cs1 | -37.8* | 9.3 | -0.1 | -9.9 | -1.9

Compound activity as filed in PubChem BioAssay.
